This note sets out measurements from PubChem BioAssay (NCI).

SMILES strings stand for the structures. “And” between values parts separate entries of the source, which are not always exact repeats. Equal entries are not always repeated. About 83,000 compounds went through this panel and 20% of them were active in at least one assay; those are over-represented in the sample as a whole.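 The endpoint reported here, percent growth, reads 100 for growth as untreated, 0 for no net growth and -100 for all cells dead.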 A structure can be active in one record and inactive in another. The source made the active and inactive calls. The calls were made as follows: active = growth percent below 10; inactive = the rest.

The test system of the assay is HL-60(TB) leukemia. In words: NCI-60 one-dose screen, 48 h (100 = growth as untreated, 0 = no growth, -100 = all killed). The note with it: 10 µM unless noted.
As to `NS(=O)(=O)N(c1cc(C(F)(F)F)cc(C(F)(F)F)c1)C1CCN(Cc2ccc(C(F)(F)F)cc2)CC1`, the growth is 37.3% (inactive).
For `N#CC1c2ccccc2C=CN1C(=O)CCCl` (stereo not drawn), the growth was 65.5% (inactive).
Regarding `OCc1cnccc1NC12CC3CC(CC(C3)C1)C2`, the growth was 85.3% (inactive).
Under `O=S(=O)(NCCNc1cc(-c2cn(-c3ccccc3)nc2-c2cccc(O)c2)ccn1)c1ccc(Br)cc1` stands 11.1% (inactive); under `CCOC(=O)C(=Cc1ccc(Br)cc1)C(=O)OCC`, -41.8% (active).
In the case of `COc1ccc(Cl)c([N+](=O)[O-])c1` it was 98.6% (inactive); in that of `COc1cccc([C@H]2c3[nH]c4ccccc4c3C[C@H]3C(=O)N(CCCCCCC(=O)NO)CC(=O)N23)c1`, 31% (inactive); in that of `O=C(c1nn(-c2ccccc2)c2c1CC(NCc1ccc(F)cc1)CC2)N1CCCCC1` (stereo not drawn), 86.6% (inactive).
Under `C[C@@H](c1ccc2c(c1)[nH]c1ccc(Cl)cc12)c1nc2ccccc2[nH]1` stands 91.3% (inactive); under `CC[Si](CC)(CC)OC1[C@@H](O[Si](CC)(CC)CC)[C@@H](CNC(=O)NC)O[C@H]1n1cnc2c(NC(=O)Nc3ccccc3)ncnc21` (stereo partly drawn), -39.6% (active).
Take `N/C(=C\C(=O)n1nc(-c2ccccc2)cc1N)c1ccccc1`: the growth was 1.71% (active).
With `Cc1cc(N(CCCNc2ccnc3cc(Cl)ccc23)Cc2ccco2)nc(N2CCOCC2)n1`, the growth is 45.5% (inactive).
On to `CCOC(=O)c1c(C)oc2ncnc(N3CCN(C(=S)Nc4ccccc4)CC3)c12`, for which the growth is 94.7% (inactive).
Regarding `CCn1cnc(C[C@H](NC(=O)[C@@H](NC(=O)Nc2cc(C(F)(F)F)cc(C(F)(F)F)c2)C(C)(C)C)C(=O)OC)c1`, the growth is -71.5% [100 µM] (active).
In the case of `CC(=O)c1ccc2c(c1)c1ccccc1n2C` it was 84.1% (inactive); in that of `COc1ccc(-c2nsc3c2NC(=O)CC3c2ccc(Cl)cc2)cc1` (stereo not drawn), 80.1% (inactive); in that of `Cc1ccc2c(ccc3c[n+]4c5ccccc5ccc4n32)c1`, 2.59% (active).
In the case of `CN(C)CCOC1(Cc2ccc(Cl)cc2Cl)CCC(C(C)(C)C)CC1` (stereo not drawn) it was 43.9% (inactive) and 9.21% (active); in that of `O=C(NCc1ccccc1)Nc1ccccc1CNc1nc(Nc2ccc(OCCN3CCCC3)cc2)ncc1Cl`, 62.4% (inactive).
Under `Cc1nc(Nc2ncc(C(=O)Nc3c(C)cccc3Cl)s2)cc(N2CCN(CCO)CC2)n1` stands 107% (inactive) and 35.7% (inactive); under `C=C(CN1CCc2c([nH]c3ccccc23)C1)c1ccc(C(=O)Nc2ccon2)cc1`, 99% (inactive); under `Nc1nc2c(c3ncccc13)C(c1ccc(Cl)c(Cl)c1)Cc1ncccc1-2` (stereo not drawn), -7.14% (active).
Take `CN(C)c1ccc(/C=C/c2ccnc3ccccc23)cc1N`: the growth was 43.5% (inactive).
Turning to `CCOC(=O)c1cn2ncnc(Oc3ccc(NC(=O)NC4CCCCC4)c(Cl)c3)c2c1C`, the growth is 70.9% (inactive).
For the compound `COc1cc(N2C(=O)[C@H](O)C2c2ccc(SC)cc2)cc(OC)c1OC` (stereo partly drawn), the growth is -41% (active).
Under `COc1cc(C(=O)C[n+]2ccccc2)ccc1OC(C)=O` stands 101% (inactive); under `COc1ccc(C2=C(c3cc(OC)c(OC)c(OC)c3)C(=O)CC2)cc1`, 11.1% (inactive); under `CCN1CC(=O)N(/N=C2\C(=O)Nc3ccccc32)C1=S`, 82.7% (inactive).
